This passage reports growth results from PubChem BioAssay (NCI).

Molecules are shown by their SMILES. The panel holds about 83,000 compounds, 20% with a hit somewhere; the sample as a whole holds those more often.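 The test compound was applied at a single concentration to cells in 96-well plates for 48 hours, and percent growth was recorded.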 A number with no mark means an inactive call. The source made the active and inactive calls. The calls were made as follows: active = growth percent below 10; inactive = the rest.

Common to all, as to experiment: NCI-60 one-dose screen, 48 h (100 = growth as untreated, 0 = no growth, -100 = all killed)
The test system of assay [1] is SR leukemia. Particulars: 10 µM unless noted.
The subject of assay [2] is RPMI-8226 leukemia. Particulars: 10 µM unless noted.
The test system of assay [3] is OVCAR-8 ovarian. The settings on record: 10 µM unless noted.
Assay [4] has as its system OVCAR-5 ovarian. Particulars: 10 µM unless noted.
Assay [5] has as its system OVCAR-4 ovarian. Particulars: 10 µM unless noted.
The test system of assay [6] is IGROV1 ovarian. Particulars: 10 µM unless noted.
The subject of assay [7] is OVCAR-3 ovarian. The settings on record: 10 µM unless noted.
Assay [8] relates to HS 578T breast. The settings on record: 10 µM.
Assay [9] relates to NCI/ADR-RES ovarian. The settings on record: 10 µM unless noted.
The subject of assay [10] is T-47D breast. Particulars: 10 µM unless noted.
Assay [11] relates to BT-549 breast. The settings on record: 10 µM unless noted.
In assay [12] the test system is MDA-MB-435 melanoma. The settings on record: 10 µM unless noted.
Assay [13] has as its system MCF7 breast. The settings on record: 10 µM unless noted.
Assay [14] relates to HCT-116 colon. Particulars: 10 µM unless noted.
In assay [15] the test system is HCC-2998 colon. Particulars: 10 µM.
For assay [16], the system named is KM12 colon. The settings on record: 10 µM unless noted.
Assay [17] relates to SW-620 colon. The settings on record: 10 µM unless noted.
The subject of assay [18] is SK-OV-3 ovarian. Particulars: 10 µM unless noted.

Consider `N#Cc1cc2[nH]c3ccc(OC(F)(F)F)cc3c2oc1=O`, for which the growth in assay [1] is 26.2%; in assay [2], 89.1%; in [3], 86.8%; in [4] it was 118%; in assay [5], 73.7%; in [6], 78.9%. In addition, the growth is 67.1% in assay [7]; 86.2% in [8]; 70.9% in assay [9]; 61.2% in assay [10]; 76.5% in assay [11]; 12.7% in assay [12]. Also, the growth in [13] was 81.4%; in assay [14], 81.2%; in [15], 83.3%; in [16] it was 80.2%.

For the compound `Nc1c(Cl)cccc1[N+](=O)[O-]`, the growth in assay [1] was 104%; in assay [2], 100%; in assay [3], 102%; in [4] it was 102%; in [5], 111%; in assay [6], 112%. Moreover, the growth in [7] is 111%; in assay [8] it was 87.8%; in assay [9], 102%; in assay [10] it was 110%; in assay [11], 114%; in assay [12] it was 105%. In addition, the growth in [17] is 94.6%; in [13], 99.1%; in assay [14] it was 112%; in [15], 105%; in [16] it was 107%.

Take `Cn1cnc2c(F)c(Nc3ccc(Br)cc3F)c(C(=O)NOCCO)cc21`: the growth in assay [1] is 64.6%; in assay [2] it was 63.5%; in assay [3], 65.8%; in [4] it was 9.55% (active); in assay [5], 55.9%; in assay [18] it was 50.2%. Besides, the growth is 106% in assay [7]; 69.1% in assay [9]; 81.9% in assay [10]; 81.7% in assay [11]; 32.5% in [12]; 21% in assay [17]. Also, the figures for the growth in assay [13], in [15] and in assay [16] were 87.3%, 0.38% (active) and 27.5%, respectively.

On to `COC(=O)[C@@H](NC(=O)[C@@H](OC)[C@@H]1Cc2cc3cc(OC4CC(OC5CC(O)C(O)C(C)O5)C(O)C(C)O4)c(C)c(O)c3c(O)c2C(=O)[C@H]1OC1CC(OC2CC(OC3CC(C)(O)C(O)C(C)O3)C(O)C(C)O2)C(O)C(C)O1)C(C)C` (some centres not stated), for which the growth in assay [1] was -8.16% (active); in assay [2], -1.18% (active); in assay [3], 12.6%; in [4] it was 2.67% (active); in assay [5], 13.4%; in assay [6], 32.3%. Also, the growth is 15.3% in assay [7]; -13.9% (active) in assay [8]; 69.6% in [9]; 10.2% in assay [10]; -20.7% (active) in assay [11]; 18.9% in [12]. Besides, the growth was 16.6% in [17]; 6.73% (active) in assay [13]; 4.79% (active) in assay [14]; 11.2% in assay [15]; 4.63% (active) in assay [16].

For the compound `Cc1ccc(-c2cc3c(SCC(=O)Nc4cc(C(F)(F)F)ccc4Cl)nccn3n2)cc1`, the growth in [1] was -10.2% (active); in assay [2] it was -12.5% (active); in assay [3], 33.1%; in assay [4] it was 84.7%; in assay [5], 38.1%; in assay [6] it was 52.7%. Also, the growth was 82.3% in assay [7]; 87% in assay [8]; 42.5% in assay [9]; 101% in [10]; 81.2% in assay [11]; 38.7% in [12]. Moreover, the growth in assay [13] was 14.7%; in assay [14], 14.7%; in assay [15] it was 19.5%.

For `NC1=Nc2cc(OCCCN3Cc4ccccc4C3)c(OCC3CC3)cc2C12CCCC2`, the growth was -5.81% (active) in assay [1]; 33.8% in assay [2]; 72% in assay [3]; 83.5% in assay [4]; 61.3% in assay [5]; 70.1% in [18]. For the same compound, the growth was 75.7% in assay [7]; 79% in assay [9]; 2.41% (active) in [10]; 68.6% in [11]; 38.1% in assay [12]; 76.3% in assay [17]. Further, the figures for the growth in [14], in assay [15] and in assay [16] were 32.9%, 1.52% (active) and 69.6%, respectively.

`COc1cc2c(Oc3ccc4[nH]c(C)cc4c3F)ncnc2cc1OCCCN1CCCC1`: the growth in [1] was 84.3%; in assay [2], 110%; in assay [3], 97.1%; in [4], 78.4%; in [5], 74%; in [18], 82.1%. Besides, the growth is 87.4% in assay [7]; 88.5% in [9]; 82.5% in assay [10]; 85.5% in assay [11]; 99.6% in assay [12]; 102% in assay [17]. Moreover, the growth in [13] was 89.8%; in assay [15] it was 102%; in assay [16], 96.7%.

Turning to `COc1cc2c3c(c1)nc(C)n3CCC2`, the growth is 101% in [1]; 105% in assay [2]; 96.4% in assay [3]; 102% in [4]; 96% in assay [5]; 109% in assay [6]. Besides, the growth in [7] was 109%; in [8], 105%; in [9] it was 103%; in [10], 95.8%; in assay [12], 100%; in assay [17], 107%. The growth in [13] is 99.5%; in [14], 92.8%; in [15], 99.8%; in assay [16], 108%.

Regarding `CCN(CC)CCN1C(=O)c2cccc3c(-c4ccc5c(c4)ncn5C4CCCCC4)ccc(c23)C1=O`, the growth was -14% (active) in assay [1]; -33% (active) in assay [2]; 25.9% in assay [3]; 36.4% in assay [4]; 32.9% in assay [5]; 28.4% in [6]. Also, the growth in assay [7] is 44.8%; in assay [9], 21.8%; in assay [10] it was -9.17% (active); in assay [11], 4.57% (active); in assay [12] it was 17%; in assay [17], 11.2%. Besides, the growth is -7% (active) in assay [13], -66.1% (active) in assay [14], 36.7% in assay [15] and 24.3% in [16].
